Screens (PubChem)
a7 integrin act – activates integrin-mediated alleviation for muscular dystrophy; Potency, µM (series often up to 38.3 µM), for inactives: top-dose activation, hits mostly activators; alpha7betagal myoblasts, beta-gal FDG fluorescence, 48 h; hit rate 0.064% among 350,000; AID 624291;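 note: potency is the fitted concentration of half-maximal effect; 100% = response of the positive control SU9516; nearly all actives have a fitted effect of over 60% in size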
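Alpha7betagal+/- myoblasts (passage 13) were plated 16-24 hr, then exposed to compounds (1:260 dilution of DMSO stock) for 48 hours at 37C. After MPER lysis, β-galactosidase reporter activity was read as FDG fluorescence (ex 480/em 540) after 30 minutes.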
Gal4-VP16 FLuc – inhibits Gal4-VP16 luciferase reporter, ROR gamma counter-screen; Drosophila S2 Gal4-VP16 UAS-luciferase, luminescence, 20 h; Potency, µM (highest dose often 53.6 µM), for the others: top-dose activity, negative = inhibition, usual class: inhibitors; hit rate 3.5% among 310,000; AID 2546;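 note: Gal4-VP16 expression switched on by copper sulfate through the metallothionein promoter; potency is the fitted concentration of half-maximal effect; % is set by controls: 0 for no effect and ±100 for the full control effect; nearly all actives have a fitted effect of over 50% in size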
Giardia killer – Giardia lamblia killing; Giardia lamblia trophozoite viability; activity change, % at 7.66 µM, hits read low; AID 540267; hit rate 0.15% among 340,000; in the data active = activity change below about -80%; inconclusive = between about -30% and that limit;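 note: parasites exposed to compound for two days anaerobically before the ATP read; % is set by controls: 0 for no effect and ±100 for the full control effect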
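Killing of trophozoites was scored by loss of ATP luminescence after a 48 hrs anaerobic exposure to compounds at 37 deg C, using 100 cells per well.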
RORg inh – blocks mouse ROR gamma transcriptional activity; P51450; hit rate 5.4% among 310,000; Potency, µM (highest dose often 53.6 µM), inactives show at the highest dose activity change, negative = inhibition, actives largely listed as inhibitors; Drosophila S2 Gal4-RORgamma UAS-luciferase reporter, 20 h; note: potency is the fitted concentration of half-maximal effect; % is set by controls: 0 for no effect and ±100 for the full control effect; nearly all actives have a fitted effect of over 60% in size
Target sequence (P51450 whole entry, looked up, the tested form may be a part): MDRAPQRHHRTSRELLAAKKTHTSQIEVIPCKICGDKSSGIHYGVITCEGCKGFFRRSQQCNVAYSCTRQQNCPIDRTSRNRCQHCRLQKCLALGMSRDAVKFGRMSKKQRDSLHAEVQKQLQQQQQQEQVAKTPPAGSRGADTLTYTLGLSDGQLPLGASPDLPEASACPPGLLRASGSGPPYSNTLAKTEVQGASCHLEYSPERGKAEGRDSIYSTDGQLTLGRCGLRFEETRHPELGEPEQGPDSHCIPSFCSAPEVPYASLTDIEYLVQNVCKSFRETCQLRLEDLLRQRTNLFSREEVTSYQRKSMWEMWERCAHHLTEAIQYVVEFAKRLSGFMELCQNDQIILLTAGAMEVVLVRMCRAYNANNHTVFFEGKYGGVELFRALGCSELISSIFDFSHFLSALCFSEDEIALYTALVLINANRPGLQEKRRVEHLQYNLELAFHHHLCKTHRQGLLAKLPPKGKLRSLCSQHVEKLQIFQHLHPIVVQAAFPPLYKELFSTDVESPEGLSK
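Schneider cells (Drosophila), stable Gal4 DBD–ROR gamma + UAS-luc; 1 hr cmpd preincubation; Cu2+ induction 700 uM final; 20 hr ambient; luminescence.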
ERG-DNA inh – ERG Ets/DNA interaction inhibition; AID 624246; hit rate 0.028% among 370,000; fluorescence polarization, His-ERG Ets domain / labelled DNA; Potency, µM (highest dose often 76.9 µM), for inactives: at the top dose FP activity, negative = inhibition, usual class: inhibitors; P11308; active = well fitted inhibition curve with a large enough effect in the polarisation, with a control signal flat; inconclusive = small, poorly fitted or top-dose-only effect, or effect the other way, or a change in a side signal; inactive = no such curve, though single readings can be large or run the other way; the % refers to the polarisation;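 note: polarization taken with two DNA probes labelled with fluorescein and Texas red; potency is the fitted concentration of half-maximal effect; % of control where 0% means no effect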
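His-tagged ERG Ets domain (1 uM in the protein solution; 300mM KCl, 50mM Tris-HCl, 1mM EDTA, 1mM DTT, pH 7.5) received compound, then a probe mix of 5 nM fluorescein-DNA and 100nM Texas-615-DNA. Fluorescence polarization was read for both dyes.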
Numbers without * were called inactive; ? = inconclusive; · = no result given; [ ] = another dose, or the depositor's remark. This excerpt belongs to a sample that is enriched for hits. Unless noted, calls come from the whole dose curve; as a rule, active = well fitted curve in the direction sought with a large enough effect; inconclusive = small, poorly fitted or top-dose-only effect, or another doubt; inactive = no such curve, though single readings can be large; an effect the other way counts as inactive or inconclusive.

SMILES | a7 integrin act | Gal4-VP16 FLuc | Giardia killer | RORg inh | ERG-DNA inh
O=C(Nc1ccc(N2CCCCC2)cc1)c1ccccn1 | -9% | 2µM* | -102* | 1.3µM* | 3%
CCNc1nc(-c2ccc(OC(F)F)cc2)c(C)s1 | 35% | -56% | -16 | 11µM* | -3%
O=C(N/N=C/c1cc([N+](=O)[O-])ccc1O)c1cccc(NC(=O)c2cccc(Cl)c2)c1 | -13% | ? | ? | 4.5µM* | 12%
CC(C)c1c(C(=O)N/N=C/C=C/c2ccccc2)nnn1-c1nonc1N | -53% | 5.6µM* | -5 | 4.5µM* | 6%
Cc1ccc(-n2c(-c3ccccc3)n[nH]c2=S)c(C)c1 | ? | 4.5µM* | -16 | 5µM* | 6%
O=[N+]([O-])c1ccc2nc(-c3ccc(Cl)cc3)n(OCc3ccccc3)c2c1 | 21% | ? | -20 | 24% | -2%
C=CCOc1c(CNc2cccc(C(=O)O)c2)cccc1OC | 4% | ? | -10 | 10µM* | 6%
Cc1ccc2c(c1)Oc1ccc(NC(=O)CCl)cc1C(=O)N2 | -67% | 18µM* | -11 | 10µM* | 7%
COc1ccc(-n2cc(CNCC3CCOCC3)c(-c3cccc(F)c3)n2)cc1 | -52% | -10% | 8 | 0% | 19%
C#CC(=O)N(c1ccc(OC)c(OC)c1)C(C(=O)NC1CCCC1)c1cccs1 (centres undefined) | ? | 8.9µM* | 2 | 2.5µM* | ·
CC(=O)N(C)c1ccc(N=Cc2c(O)ccc3ccccc23)cc1 | -2% | ? | 24 | 11µM* | 2%
Cc1ccc(-c2nc3ccccc3o2)cc1NC(=S)NC(=O)c1cccs1 | 1% | ? | -4 | 4µM* | -1%
C=CCc1ccc(O)c(-c2ccc(O)c(CC=C)c2)c1 | -36% | 22µM* | 14 | ? | -15%
Cc1ccccc1NC(=S)NCCO | -23% | -3% | -2 | 24% | -2%
Cc1cccc(CNc2cc(-c3cccc(C#N)c3)ncn2)c1 | · | 13µM* | · | -24% | ·
Cc1c(/C=N/NC(=O)COc2ccccc2[N+](=O)[O-])c2ccccc2n1C | -15% | -6% | -5 | 8% | 5%
CN(Cc1c(C(=O)N/N=C/c2cccs2)nnn1-c1nonc1N)c1ccccc1 | -15% | ? | -3 | 5.6µM* | 4%
Cc1nn(C)c(C)c1N1C(=O)c2cccc3c(N)ccc(c23)C1=O | -55% | -1% | -7 | -5% | 35µM*
COc1ccccc1NC(=O)C(=O)Nc1ccccn1 | -2% | -29% | 0 | 17% | ·
Cc1ccc(NC(=S)NC(=O)C2CCC2)cc1C | 25% | 2.8µM* | 23 | 2.2µM* | 4%
S=C1NC[C@H](c2ccccc2)N1CC1CCCCC1 | -29% | 4.5µM* | -11 | 1.1µM* | 6%
CNC(=O)NC(=O)C(C)OC(=O)c1c2c(nc3ccccc13)/C(=C/c1cccs1)CC2 (centres undefined) | 4% | 0.13µM* | -7 | 0.63µM* | -9%
Cc1ccc(-c2csc3nc[nH]c(=S)c23)cc1C | 8% | ? | -5 | 0.45µM* | 0%
COC(=O)c1ccc2nc(Nc3nc4ccc(F)cc4s3)sc2c1 | 12% | 3.5µM* | -11 | 0.14µM* | 3%
Cc1noc(C)c1C(=O)N(CC(C)C)c1nc2ccccc2s1 | 22% | -8% | 4 | -1% | -6%
SMILES | a7 integrin act | Gal4-VP16 FLuc | Giardia killer | RORg inh | ERG-DNA inh
COC(=O)c1ccc(CNC(=O)C2CCC(=O)N(CCc3ccccn3)C2)cc1 (centres undefined) | 21% | · | · | · | ·
O=c1c(Cl)c(N2CCOCC2)cnn1-c1nc2ccccc2[nH]1 | 0% | ? | -13 | ? | 10%
COc1ccccc1NS(=O)(=O)/C=C/c1ccccc1 | 2% | -1% | -9 | 9% | -10%
COc1ccc2c(c1)O[C@@H](c1ccc3c(c1)OCO3)[C@H](OC(=O)Nc1cc(OC)c(OC)c(OC)c1)C2=O | · | 2% | · | -6% | ·
C=CCn1c(-c2cccn(Cc3ccccc3)c2=O)n[nH]c1=S | 7% | -29% | -3 | 11µM* | 5%
Nc1ccc(-c2nc3cc(N)ccc3s2)cc1 | -2% | ? | ? | 7.9µM* | 1%
CCOC(=O)c1[nH]cnc1C(=O)Nc1ccc(C)cc1 | 21% | ? | 6 | 13µM* | 2%
COc1ccccc1N1CCN(C(=O)c2cc3c(=O)oc4ccccc4c3s2)CC1 | · | · | · | · | 0%
Cc1cc(C)nc(Nc2ncc(O)n2-c2ccc(C)c(C)c2)n1 | -9% | 6% | -5 | -25% | 3%
COc1ccc(C(=O)/C=C/c2cc(C(=O)O)cc3c2OCOC3)c(O)c1 | -16% | 27% | 9 | -32% | 15%
Cc1ccc(-n2c(C)cc(C(=S)N3CCOCC3)c2C)cc1C | -35% | -28% | 2 | 14µM* | ·
CCOc1ccc2nc(C)cc(Nc3ccccc3OCC)c2c1 | · | · | · | · | 0%
C=C(C)Cn1c(SCC(=O)c2ccc(OC)cc2)nc2sc3c(c2c1=O)CCCC3 | · | · | · | · | 0%
O=C(Nc1ccccc1O)C(c1ccccc1)c1ccccc1 | -33% | 16µM* | -21 | ? | -2%
[O-]/[N+](=N\O)c1ccccc1 | · | -6% | · | -1% | ·
O=C(NC(=S)Nc1ccccc1N1CCOCC1)c1ccco1 | -8% | 14µM* | -1 | 14µM* | -16%
CC(=O)N1CCN(c2nc3cc4c(cc3nc2NS(=O)(=O)c2ccccc2)OCCO4)CC1 | -6% | -8% | -1 | 10% | 10%
CCOC(=O)CN=C1CC(C)(C)CC2=C1Sc1ncnc(N(C)C)c1N2 | -35% | ? | -5 | 11µM* | -1%
CC1(C)O[C@H]2O[C@@H]([C@H](O)CON3C(=O)c4ccccc4C3=O)[C@H](O)[C@H]2O1 | · | 0%[10 µM] | · | -33%[10 µM] | ·
Cc1oc(CC(C)C)c(CN)c1C(=O)O | -6% | 0% | 6 | 3% | 3%
CN(C)c1cc(-c2ccc(Cl)cc2Cl)oc(=O)c1Cl | ? | -3% | -7 | 29% | -2%
O=C(N/N=C/c1ccc[nH]1)c1ccc(Cl)cc1 | 21% | 10µM* | -6 | 3.2µM* | 9%
O=C(NC(=S)Nc1ccc(Cl)cn1)C12CC3CC(CC(C3)C1)C2 | 14% | 4µM* | -22 | 6.3µM* | 5%
Cn1nc(C(=O)N2CCCCC2)c2c1-c1ccccc1S(=O)(=O)C2 | 2% | -2% | ? | 19% | 0%
CCOc1ccccc1NC(=S)NCc1cccn1C | 7% | 20µM* | -10 | 11µM* | 0%
O=[N+]([O-])C(/C=C(\Cl)[N+](=O)[O-])=C(N1CCCCC1)N1CCCCC1 | -37% | 14µM* | -82* | ? | -20%
O=C(CCN1CCC(c2ccccc2)C1)c1ccccc1 (centres undefined) | -27%[7.66 µM] | 3% | -13 | -9% | -3%
